TGFb SMAD3 inh = qHTS for Inhibitors of TGF-b. HepG2 CAGA-GFP TGF-b/SMAD3 reporter, GFP fluorescence, 18 h; TGF-beta stimulated, 500 pg/mL final. Potency, µM (doses to about 46.1 µM), for the others: top-dose activity, negative = inhibition, actives largely listed as inhibitors. hit rate 1.2% among 410,000; note: % is set by controls: 0 for no effect and ±100 for the full control effect; nearly all actives have a fitted effect of over 65% in size
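First, reporter cells (HEPG2 CAGA-GFP) rested 2 h at 37 degrees C. Next, compounds were pinned in and TGF-beta added to 500 pg/mL final. After 18 h, GFP was imaged per cell and summed per well.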
HT1080-NT tox = qHTS for induction of synthetic lethality in tumor cells producing 2HG: qHTS for the HT-1080-NT fibrosarcoma cell line; HT-1080-NT fibrosarcoma viability, CellTiter-Glo ATP luminescence, 48 h; Potency, µM (titrated, usually from 46.1 µM), inactives show top-dose activity, negative = less viability, hits mostly cytotoxic; hit rate 1.6% among 360,000;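 note: NT is the 2HG producing partner of a matched IDH1 knockdown line; 0% = DMSO-treated cells and -100% = media-only wells without cells; nearly all actives have a fitted effect of over 55% in size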
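A 48-hour cytotoxicity screen used HT-1080-NT cells plated 2 hours before compound delivery. ATP-based CellTiter-Glo luminescence measured viability, normalized to DMSO and no-cell controls.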
HepG2 viability = qHTS for Inhibitors of TGF-b: Cytotox Counterscreen; HepG2 CAGA-GFP viability, ATP luminescence, 18 h; Potency, µM (highest dose often 46.1 µM), for the others: at the highest dose activity change, negative = cytotoxicity, usual class: cytotoxic; hit rate 0.76% among 410,000
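HepG2 CAGA-GFP cells (1000/well, DMEM with 1% FBS) received compound, then TGF-beta at 500 pg/mL final, and were incubated 18 hours at 37 degrees C. Viability was read by CellTiter-Glo luminescence. Media-only wells were set as complete cell-killing and DMSO as no toxicity.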
ATXN2 expr inh = Primary qHTS for Inhibitors of ATXN expression. hit rate 0.72% among 360,000. HEK-293 ATXN2-luciferase reporter, luminescence, 24 h. Potency, µM (titrated, usually from 57 µM), for inactives: at the highest dose activity change, negative = inhibition, actives largely listed as inhibitors. AID 1745845, 2022; note: % is set by controls: 0 for no effect and ±100 for the full control effect; nearly all actives have a fitted effect of over 55% in size
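ATXN2-luciferase reporter cells (luciferase flanked by upstream and downstream ATXN2 gene portions) were treated 24 h at 37 °C with compounds at up to 57 uM. SteadyGlo luminescence gave expression; GF-AFC fluorescence gave viability.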
HT1080 IDH1KD tx = qHTS for induction of synthetic lethality in tumor cells producing 2HG: qHTS for the HT-1080-IDH1KD cell line; HT-1080 IDH1 knockdown viability, ATP luminescence, 48 h; Potency, µM (top dose mostly 46.1 µM), for the others: at the top dose activity, negative = toxicity, usual class: cytotoxic; hit rate 2% among 360,000; AID 686971, 2013;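 note: 0% = DMSO wells and -100% = cell-free medium wells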
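% activity derives from luminescence (CellTiter-Glo), normalised to DMSO and no-cell wells. HT-1080-IDH1KD cells, 750/well, had 48 h compound exposure at 37 °C.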
ATXN viability = Viability Counterscreen for Primary qHTS for Inhibitors of ATXN expression; AID 651635, 2014; S2 cells (HEK-293 line with an ATXN2-luciferase reporter) viability, CellTiter-Fluor protease fluorescence, 24 h; hit rate 0.49% among 400,000; Potency, µM (doses to about 56.7 µM), usual class: cytotoxic; note: nearly all actives have a fitted effect of over 40% in size
* = called active by the depositor; i = inactive; ? = inconclusive; / = no result shown; [ ] = another dose, or the depositor's remark. An excerpt weighted towards active compounds, which were near 3.8% of everything screened. Calls come from the whole dose curve; as a rule, active = well fitted curve in the direction sought with a large enough effect; inconclusive = small, poorly fitted or top-dose-only effect, or another doubt; inactive = no such curve, though single readings can be large; an effect the other way counts as inactive or inconclusive. Potency is the fitted concentration of half-maximal effect.

SMILES	TGFb SMAD3 inh	HT1080-NT tox	HepG2 viability	ATXN2 expr inh	HT1080 IDH1KD tx	ATXN viability
COc1ccc(-c2nc3sc(CCNS(=O)(=O)c4c(C)cc(C)cc4C)c(C)n3n2)cc1	?	/	2%	/	/	/
CCN(CC)S(=O)(=O)c1ccc(NC(=O)CSc2cccc[n+]2[O-])cc1	13%	2%	10µM*	3%	10%	i
CN(C)c1ccc(/C=C/c2cc3ccccc3c[n+]2C)cc1	10µM*	/	-27%	/	/	/
Cc1ccc(NC(=O)CC2OC(=O)c3ccccc32)cc1S(=O)(=O)N1CCCCCC1 (stereo not drawn)	-17%	2%	-4%	-3%	5%	?
Cc1cccc(COC[C@H](Cc2ccccc2)N2CCN(C(=O)c3ccc(Cl)c(Cl)c3)CCC2=O)c1	/	?	/	0%	16µM*	?
O=C1c2ccccc2C(=O)c2c(O)c(O)cc(O)c21	-9%	9.2µM*	-17%	1%	?	?
COc1ccc(-c2cc(-c3cccs3)c(C#N)c(SCC(=O)NCc3ccco3)n2)cc1	0%	2.9µM*	-2%	-30%	2.3µM*	?
CCc1ccc(NC(=O)CSc2nc(=O)n(Cc3ccncc3)c3c2CCC3)cc1	-26%	/	-20%	-10%	/	i
COc1cccc(C2=CC(c3cccs3)n3nnnc3N2)c1 (stereo not drawn)	20%	8.2µM*	-8%	28%	8.2µM*	i
CCCC1CCc2c(sc(NC(=O)OCC)c2C#N)C1 (stereo not drawn)	12%	?	-10%	-2%	18µM*	i
Cc1[nH]c(=O)c(C(=O)/C=C/c2ccccc2F)c2c1CCCC2	?	7.9µM*	-85%	8.9µM*	7.9µM*	28µM*
Cc1nnc(SCC(=O)NC(=O)Nc2ccc3c(c2)OCCO3)s1	-13%	9%	-28%	24%	10%	i
Cc1cc(C(=O)Nc2nc3c(s2)CCCC3)cs1	-3%	6.3µM*	-7%	-21%	?	i
CCCCN(CCCC)C(=S)N/N=C/c1c(C)[nH]n(-c2ccccc2)c1=O	?	?	-21%	?	6.5µM*	i
Cn1c(-c2ccncc2)nc2cc(C(=O)N3CCCC3c3nccs3)cc(NC(=O)C3CCC3)c21 (stereo not drawn)	/	/	/	/	/	i
O=C(CCn1c(=O)c2cccn2c2cccnc21)NCc1ccccc1Cl	-30%	/	0%	/	/	/
C#CCn1c(=NC(=O)c2cc(-c3cccs3)nc3ccccc23)sc2cc(S(N)(=O)=O)ccc21	-2%	?	1%	0%	26µM*	i
CN(C)c1ccc(-c2ccc(CCO)cc2)cc1	1%	/	-1%	/	/	/
Oc1ccccc1Nc1nc(NCc2ccco2)c2ccccc2n1	?	-13%	-74%	/	-6%	i
CC(=O)Nc1ccc(-c2ccnc3c2CC(C(=O)NCC2CCOCC2)O3)cc1 (stereo not drawn)	-6%	?	-5%	15%	?	i
CCOc1ccc(CCNC(=O)c2sc3ncccc3c2-n2c(C)ccc2C)cc1	?	/	-29%	-10%	/	?
COc1ccc2sc(N(CCCN(C)C)C(=O)c3ccc(S(=O)(=O)N4CCc5ccccc5C4)cc3)nc2c1	16µM*	?	-76%	?	?	?
COc1ccccc1CNC(=O)CCNS(=O)(=O)c1ccc2c(c1)CCCC(=O)N2	-5%	/	-24%	10%	/	i
CCOc1cc(N2CCOCC2)c(OCC)cc1NC(=O)c1cc(S(=O)(=O)N2CCOCC2)ccc1Cl	?	3%	3%	-7%	-3%	?
O=C(NCc1ccc(Cl)cc1)C(=O)NCC(c1cccnc1)N1CCN(c2ccccc2)CC1 (stereo not drawn)	3%	/	-18%	3%	/	i
SMILES	TGFb SMAD3 inh	HT1080-NT tox	HepG2 viability	ATXN2 expr inh	HT1080 IDH1KD tx	ATXN viability
O=C(Cn1c2ccccc2c(=O)c2ccccc21)N/N=C/c1ccc(N2CCCC2)c([N+](=O)[O-])c1	-21%	-2%	-50%	32µM*	0%	/
O=C(NCC(c1ccc2c(c1)OCO2)N1CCN(c2ccccc2F)CC1)c1ccccc1F (stereo not drawn)	10µM*	/	-4%	-15%	/	?
CC(C)N(Cc1nc(COc2ccccc2)no1)Cc1nccn1C	-8%	-4%	-13%	/	-2%	i
COCCCNC(=S)N/N=C/c1ccccc1O	1.8µM*	-2%	-57%	/	-6%	?
C(=Nc1ccc(/C=C/c2ccnc3ccccc23)cc1)c1ccco1	-2%	/	-30%	/	/	/
NC(c1csc(Nc2ncccn2)n1)C1CCCCC1 (stereo not drawn)	2%	-26%	0%	-26%	-1%	i
CCc1nnc(NC(=O)CCc2ccc(C)o2)s1	14%	-3%	-16%	4%	?	i
NS(=O)(=O)c1cccc(NS(=O)(=O)c2ccc(/C=C/C(=O)O)cc2)c1	-1%	-2%	13µM*	2%	10%	i
CC1CCCN(c2ncnc3c2nc2n3CCCCC2)C1 (stereo not drawn)	-9%	/	6%	81%	/	i
Cc1cc(C(=O)CCl)c(C)n1CCc1ccc(Cl)cc1	?	15µM*	18µM*	25µM*	8.2µM*	?
Cc1ccccc1-c1noc(-c2ccc(N3CCC(C)CC3)c([N+](=O)[O-])c2)n1	-19%	/	-25%	16%	/	i
CC(=O)Nc1cc(-c2cccc(C(=O)NCCN(C)C)c2)cn2c(-c3cccc(C(F)(F)F)c3)cnc12	?	18µM*	13µM*	-3%	21µM*	32µM*
Cc1cccc(C(=O)NCc2nc(-c3cccc(NC(=O)C4CCCN(C)C4)c3)oc2C)n1 (stereo not drawn)	/	/	/	/	/	i
O=C(Oc1ccccc1C(=O)Nc1ccccc1)c1ccccc1Br	0%	?	-24%	86%	7.3µM*	i
C[C@@H](c1ncncc1F)C(O)(Cn1cncn1)c1ccc(F)cc1F (stereo partly drawn)	/	/	/	14%	/	i
N#Cc1ncc(Cl)c2ccccc12	-16%	15%	16µM*	/	-1%	i
CC(C)(C)c1ccc(-n2nc(C#N)c(Cl)cc2=O)cc1	7.1µM*	7.3µM*	6.3µM*	?	3.3µM*	/
c1ccc(-c2nc3ccccc3o2)nc1	?	6%	-2%	35%	8%	i
CCCN1C(=O)/C(=C/c2ccncc2)SC1=S	7%	0%	7%	-25%	12%	i
